The list is not random: actives were taken first. Their share in the collection is about 1.3%.
LANA DNA inh: KSHV C-LANA DNA binding inhibition. inhibition, % at 9 µM. actives 0.078% (n = 340,000). MBP-C-LANA/FAM-LBS DNA binding, fluorescence polarization. AID 504423;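 active = highest replicate inhibition at or above 60% at 9 µM, even if other replicates fall short; inactive = all replicates below 60% inhibition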
eLon inh: E. coli protease La inhibition; actives 0.42% (n = 360,000); AID 602123; P0A9M0; inhibition, % at 7.94 µM; purified E. coli Lon protease, fluorescence polarization; in the data active = inhibition above about 13%, passing the limit was not always enough
cardiac RTF act: increases calcium sensitivity of human cardiac regulated thin filaments; P19429+P45379; IANBD-labeled TnC RTF fluorescence at EC20 calcium; 0% EC20 calcium, 100% full calcium; activation, % at 7.2 µM; actives 0.24% (n = 340,000); AID 493008;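 active = activation above the mean over all tested compounds plus 3 SD, cut at about 30% in these data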;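 also: rise in fluorescence read as greater calcium sensitivity of cardiac thin filaments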
LANA-H2A inh: blocks KSHV LANA binding to histone H2A/H2B; Q9QR71; inhibition, % (concentration not given with the values); actives 0.6% (n = 320,000); cell-free LANA-H2A/H2B peptide, fluorescence polarization; in the data active = inhibition mostly above about 10%, no sharp cut-off; inactive = mostly below about 6.7%
Keap1 Nrf2 FP: Keap1-Nrf2 (human) interaction inhibition | Q14145 | Keap1 Kelch-Nrf2 peptide fluorescence polarization, 1536-well | inhibition, % at 9.4 µM | actives 0.15% (n = 340,000) | AID 504523; in the data active = inhibition above about 12%;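 also: human Keap1 Kelch domain with fluorescein labeled Nrf2 9mer peptide probe; higher means more block of Keap1 binding to Nrf2 peptide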
Cardiac RTF inh: cardiac RTF calcium desensitization; actives 0.12% (n = 340,000); IANBD-labeled cardiac RTF, Ca2+ fluorescence; P19429+P45379; inhibition, % at 7.15 µM;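 active = inhibition above the mean inhibition of all tested compounds plus 3 SD, cut at about 17% in these data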;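 also: assay run at fixed EC70 calcium of 1.6 mM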
E coli Lon conf: E. coli Lon inhibition confirmation; shares compounds with eLon inh; purified E. coli Lon, fluorescence polarization; inhibition, % at 7.94 µM; actives 31% (n = 1,400); AID 602230; in the data active = inhibition above about 16%
Of the large screens only hits and unclear results are named; the others gave an inactive call (follow-up assays come after a bar, where shown).

O=S1(=O)C=CC(c2ccccc2)C1 (stereo unspecified)	none
CCOC(=O)N1CCN(C(=S)NC(=O)c2ccc(F)c(F)c2)CC1	none
CCCCN(C(=O)CSc1nc2ccccc2n1CC)C1CCS(=O)(=O)C1 (stereo unspecified)	none
C=C(C)c1cccc(C(C)(C)NC(=O)Nc2ccc(OC)nc2)c1	eLon inh 46 | E coli Lon conf 18
NC(=O)CC(NC(=O)Cc1cccc2ccccc12)c1ccc(NCc2ccc(F)cc2)c([N+](=O)[O-])c1 (stereo unspecified)	none
CN1CCc2c(sc(/N=C/c3ccco3)c2C(N)=O)C1	none
O=C(NCc1ccccc1Br)c1cccc2c1C(=O)c1ccc(N3CCC(Cc4ccccc4)CC3)cc1S2(=O)=O	none
C=CCn1c(Sc2nc(C)cs2)nc2c1c(=O)[nH]c(=O)n2C	eLon inh 22 | E coli Lon conf inactive
Cc1ccc(-c2cc(C(=O)Nc3c(C)n(C)n(-c4ccccc4)c3=O)[nH]n2)c(O)c1	eLon inh 15 | E coli Lon conf inactive
COC(=O)c1ccc(S(=O)(=O)N2C3CCC2CC(NC(=O)NC2CCCCC2)C3)cc1 (stereo unspecified)	none
CCNC(=O)c1c(C)nc2ccccn12	eLon inh 16 | E coli Lon conf inactive
CCOc1cc(C(=O)Nc2cc(C(=O)OC)ccc2C)ccc1OCC(=O)N1CCOCC1	none
CCn1cc(CN2CCC(n3nccc3NC(=O)C3CCCC3)CC2)c(C)n1	none
CC(=O)N1N=C(c2cccs2)CC1c1cccs1 (stereo unspecified)	none
N#Cc1ccc(-c2nc3c4ccccc4ccn3c2CC2CCCCC2)cc1	none (no result: LANA DNA inh, cardiac RTF act, LANA-H2A inh, Keap1 Nrf2 FP, Cardiac RTF inh)
COc1ccc(S(=O)(=O)c2c(O)c3ccc(C(=O)Nc4ccccc4Cl)cc3[nH]c2=O)cc1	eLon inh 24.8 | E coli Lon conf inactive
CSCC(C)N1CCC(Oc2cccc(C(=O)NCc3ccccn3)c2)CC1 (stereo unspecified)	eLon inh 17.2 | E coli Lon conf inactive
Cc1cccc(Cl)c1NC(=O)N1CCCN(c2ncccc2[N+](=O)[O-])CC1	eLon inh 25 | E coli Lon conf inactive
CCn1cc(CN2CCC(n3nccc3NC(=O)c3ccccc3C)CC2)c(C)n1	eLon inh 44.9 | E coli Lon conf inactive
COc1ccc(OCc2cc(C(=O)N(Cc3nccn3C)C(C)C)no2)c2ccccc12	none
COc1cc(OC)c(C2Nc3ccccc3NC3=C2C(=O)CC(C)(C)C3)cc1OC (stereo unspecified)	eLon inh 17 | E coli Lon conf inactive
COc1ccc(C2N(C(=O)C(F)(F)F)C(C)CN2S(=O)(=O)c2ccc(C)cc2)cc1 (stereo unspecified)	none
CCOC(=O)C1=C(COC(=O)c2ccc3ccccc3c2O)NC(=O)NC1C (stereo unspecified)	eLon inh 49.2, cardiac RTF act 34.8 | E coli Lon conf inactive
CC(NC(=O)COC(=O)C12CC3CC(CC(Br)(C3)C1)C2)c1ccccc1 (stereo unspecified)	eLon inh 25.9 | E coli Lon conf inactive
CCOC(=O)CCC(=O)NCc1ccc2c(c1)cc(C)n2C	eLon inh 39.0 | E coli Lon conf inactive
N#CC1=C(N)Oc2cc(N)ccc2C1c1cccc(F)c1 (stereo unspecified)	none
O=C(O)/C=C/C(=O)Nc1ccc(O)cc1	eLon inh 121 | E coli Lon conf inactive
CCc1cc(=O)oc2c(C)c(OCC(=O)NCCCn3ccnc3)ccc12	none
CC(c1ccccc1)n1c(S(=O)(=O)O)nc2ccccc21 (stereo unspecified)	none
O=C(OCC(=O)c1ccc[nH]1)c1ccc(S(=O)(=O)C(F)F)cc1	none (no result: LANA DNA inh, cardiac RTF act, LANA-H2A inh, Keap1 Nrf2 FP, Cardiac RTF inh)
Cc1ccc(NC(=S)N=Nc2c(O)[nH]c3ccccc23)cc1	eLon inh 14.2 | E coli Lon conf inactive
Cc1ccc(NS(=O)(=O)c2ccc3c(c2)oc(=O)n3C)cc1	none
COc1ccc(S(=O)(=O)Nc2ccc(F)cc2)cc1N(C)S(=O)(=O)c1ccc(Cl)cc1	eLon inh 16.1 | E coli Lon conf 41.0
COc1ccc(S(=O)(=O)N(C)CC(=O)NCc2ccccn2)cc1	none
CCC(CO)Oc1cc(NCc2cccnc2)c2ncn(C(C)C)c2c1 (stereo unspecified)	eLon inh 27 | E coli Lon conf inactive
O=c1c(/C=C(\O)c2ccc(F)cc2)nc2ccccc2n1-c1ccccc1	eLon inh active, cardiac RTF act 51.4, LANA-H2A inh -3.4 | E coli Lon conf inactive
NC(=O)CSc1nc(-c2ccccc2)c(-c2ccccc2)o1	none
CCC(C)(C)n1nnnc1C(C(C)C)N(Cc1cccnc1)Cc1ccco1 (stereo unspecified)	none
O=C(CN1C(=O)COc2ccc(S(=O)(=O)N3CCOCC3)cc21)Nc1cccc(Cl)c1	eLon inh 19.1 | E coli Lon conf inactive
CC1CN(S(=O)(=O)c2cccc(C(F)(F)F)c2)CC(C)O1 (stereo unspecified)	none (no result: LANA DNA inh, cardiac RTF act, Keap1 Nrf2 FP, Cardiac RTF inh)
C[C@H](CO)N1C[C@H](C)[C@@H](CN(C)S(=O)(=O)c2cccc(F)c2)OCc2cnnn2CCCC1=O	none (no result: LANA DNA inh, cardiac RTF act, LANA-H2A inh, Keap1 Nrf2 FP, Cardiac RTF inh)
Cn1c2ccccc2c2cc(/C=N/NC(=O)c3ccc(N)cc3)ccc21	eLon inh 20 | E coli Lon conf inactive
Cc1[nH]c2ccccc2c1/C=N/NC(=O)c1cccc(F)c1	eLon inh 30.6 | E coli Lon conf inactive
COc1ccc(-n2c(SCC(=O)Nc3cc(C)on3)nc3ccccc3c2=O)cc1Cl	none (no result: LANA DNA inh)
O=C(O)CC(SCC(=O)Nc1ccc(S(=O)(=O)N2CCCC2)cc1)C(=O)O (stereo unspecified)	eLon inh 17.4 | E coli Lon conf inactive
Cc1noc(-c2ccccc2)c1NC(=O)Nc1ccc2nc([C@H]3C[C@H](O)[C@@H](CO)O3)[nH]c2c1	eLon inh 17 (no result: LANA DNA inh, cardiac RTF act, LANA-H2A inh, Keap1 Nrf2 FP, Cardiac RTF inh) | E coli Lon conf inactive
CCCCN1C(=O)C(=O)N(CC(=O)N2CCc3ccccc32)C1=O	eLon inh 17.1 | E coli Lon conf inactive
COc1cccc(-n2cnc(=O)c3cccnc32)c1	none
CCC(C)N1CNc2c(c(=O)[nH]c(=S)n2-c2cccc(C)c2)C1 (stereo unspecified)	none
Clc1ccc(N2O[C@H]3C=C[C@@H]2C3)nc1	eLon inh 61 (no result: LANA DNA inh, cardiac RTF act, LANA-H2A inh, Keap1 Nrf2 FP, Cardiac RTF inh) | E coli Lon conf 129
CCC1c2ccc(C)n2CCN1C(=O)Nc1ccccc1C(=O)OC (stereo unspecified)	eLon inh 23 | E coli Lon conf inactive
O=c1nc2c(O)cccn2c2c1c(=O)[nH]c1ccccc12	eLon inh 155.9, cardiac RTF act 39.6 (no result: LANA-H2A inh) | E coli Lon conf 142.4
CC(=O)Nc1ccc(S(=O)(=O)N(C)CC(=O)OCC(=O)NCc2ccco2)cc1	none
